Results reported in PubChem BioAssay AID2401 (Southern Research Specialized Biocontainment Screening …, 2010).
The whole screen tested about 2,200 compounds, of which about 530 (24%) were called active. A selection follows. Measured potencies and affinities stand elsewhere. Values without a mark were called inactive.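 How the source made its calls: active means inhibition above a set limit at one or more concentrations of the dose series; inactive means inhibition under that limit at every dose.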

Test: S. Typhimurium nonspecific reporter signal inhibition – Salmonella Typhimurium, GFP fluorescence, counter-screen for PhoP regulon inhibitor project, dose response (AID 2401);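 further: S. typhimurium with Mg-insensitive nmpC-GFP reporter grown at 10 µM Mg2+; drop in reporter fluorescence reflects general culture growth inhibition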
Conditions: 4 h; series mostly up to 150 µM; inhibition: at the top concentration

Structure (SMILES) | inhibition
C#CC(C)(CC)NC(=O)c1cc(OC)c(OC)c(OC)c1 (stereo not given) | -28.1%
COC(=O)c1ccc(C)c(NC(=O)CN(c2cc(OC)ccc2OC)S(C)(=O)=O)c1 | -12.7%
CN(CC(=O)Nc1ccc(C#N)cc1)Cc1ccc(Cl)cc1 | -2.33%
Cc1cccc(C)c1Nc1nnc(SCC(=O)Nc2sccc2C#N)s1 | 1.76%
COc1ccc(S(=O)(=O)n2nc(OC(=O)c3cccs3)cc2N)cc1 | 2.91%
CCC(CC)c1nnc(NC(=O)Oc2ccccc2)s1 | -6.28%
CCOc1cccc(CNc2ccc(O)cc2)c1OCc1ccc(Cl)cc1Cl | -17.2%
CCOc1ccc(/C(O)=C2\C(=O)C(=O)N(CCN(C)C)C2c2cccc(OC)c2OC)cc1Cl (stereo not given) | -12.7%
Cc1ccc(OCc2nnc(SCC(=O)Nc3ccc4c(c3)OCO4)n2C)cc1 | -6.69%
BrC(=C\c1ccccc1)/C=N/N1CCN(c2ccccn2)CC1 | 9.97%
CCOC(=O)N1CCN(c2nc(C)c3c(n2)CCCC3=O)CC1 | -44.6%
COC(=O)C(C)N1C(=O)S/C(=C\c2cc(C)n(-c3ccccn3)c2C)C1=O (stereo not given) | -20.4%
Cc1ccc(-c2nc3ccccc3[nH]2)cc1NC(=S)NC(=O)c1ccccc1Br | 23.6%
Cc1c(NS(=O)(=O)c2ccc(N(C)C3CCCCC3)c([N+](=O)[O-])c2)c(=O)n(-c2ccccc2)n1C | -2.79%
Cc1cc(C)cc(CC(Cc2nc3ccccc3[nH]2)c2nc3ccccc3[nH]2)c1 (stereo not given) | 0.65%
COc1ccc(C(=O)N2CCN(C(=O)c3ccco3)CC2)cc1OC | 7.5%
Cc1cccc2cc(C#N)c(N3CCN(C)CC3)nc12 | 32.9%
CCOC(=O)c1c(NC(=O)Nc2ccc(C)cc2)sc2c1CCN(C)C2 | -18.4%
NC(=O)c1c(NC(=O)CN2C(=O)CCC2=O)sc2c1CCCCC2 | -18.9%
CC(C)(C)C1CCc2c(sc(NC(=O)c3cccs3)c2C(=O)N2CCCCC2)C1 (stereo not given) | 19.4%
CCCCCOC(=O)C1=C(C)Nc2nnnn2C1c1ccc(OC)c(OC)c1OC (stereo not given) | -24.2%
CCn1nnc(-c2ccccc2NS(=O)(=O)c2ccc(S(=O)(=O)N3CCCCCC3)cc2)n1 | -2.81%

Structure (SMILES) | inhibition
O=C(CSc1ccc2c(c1)OCCO2)NCCc1ccc(Cl)cc1Cl | -35.5%
Cc1[nH]c2ccccc2c1C(c1ccncc1)N1CCN(c2ccc(F)cc2)CC1 (stereo not given) | 34.4%
Oc1ccc(C=Nc2cccc3ncccc23)c(O)c1 | -31.8%
Oc1ccc(C=Nc2ccc3ncccc3c2)c(O)c1 | 33.2%
CCCNC(=O)COC(=O)CCC(=O)c1ccc(F)cc1 | -5.02%
O=C1CC(N2CCN(Cc3ccccc3)CC2)C(=O)N1c1ccccc1 (stereo not given) | -12.2%
OCCNc1ccc(Cl)cc1 | -4.09%
OCCN(Cc1ccccc1)Cc1ccc(Cl)cc1 | 2.5%
O=C(CN1CCCCCC1)Nc1cccc(Br)c1 | -13.7%
COCCn1c(-c2ccccc2F)n[nH]c1=S | 8.43%
CCOC(=O)/C(=C/C=C/c1ccccc1)NC(=O)c1ccccc1 | -13.2%
O=c1cc(O)nc(SCc2ccccc2Cl)[nH]1 | -18.8%
O=C1c2ccccc2C(=O)N1CCCc1nc(-c2ccccn2)no1 | 11.4%
CC1=NN(c2ccc(Cl)cc2)C(=O)C1C(c1cccc(O)c1)c1c(C)[nH]n(-c2ccc(Cl)cc2)c1=O (stereo not given) | 16.4%
O=C(Nn1c(O)c(C=C2N=c3ccccc3=N2)sc1=S)c1ccc(Cl)cc1 | -14.3%
CCOC(=O)/C=C1\SCC(=O)N1CC(=O)NC1CCCCC1 | -17.8%
O=C(CN(c1ccc(F)cc1)S(=O)(=O)c1ccc2c(c1)OCCO2)NCc1cccnc1 | -9.61%
S=C(c1ccc2c(c1)OCO2)N1CCCC1 | 15%
COc1ccc(-c2cn[nH]c2-c2ccc(OCc3ccc([N+](=O)[O-])cc3)cc2O)cc1 | 17.3%
CCN1C(=O)/C(=C/N2CC(C)CC(C)C2)SC1=S (stereo not given) | -18.2%
O=C(N/N=C/c1cccn1-c1ccc([N+](=O)[O-])cc1)C(O)c1ccccc1 (stereo not given) | 24.9%
Cc1cc(C(=O)N/N=C/C=C/c2ccc3c(c2)OCO3)n[nH]1 | -14.9%

Structure (SMILES) | inhibition
Cc1cc(C(=O)N/N=C/c2cccc([N+](=O)[O-])c2O)n[nH]1 | -8.52%
CC(=O)c1c(C)[nH]c(C(=O)CSc2nnc(-c3ccco3)n2Cc2ccccc2)c1C | -24.8%
Cn1cccc1C1NC(=O)c2c(sc3c2CCC(C(C)(C)C)C3)N1 (stereo not given) | 8.17%
Cc1nn(-c2ccccc2)c(C)c1C(=O)OC/C(O)=C(\C#N)c1nc2ccccc2[nH]1 | 4.56%
Cc1cc(C2=NNC(=NC3CC3)SC2)c(C)n1Cc1ccco1 | -13.5%
Cc1ccc(-c2nnc(SCC(=O)N3CCCc4ccccc43)n2N)cc1 | -11.9%
COC(=O)c1sc2nc(CSc3nc4ccc(C)cc4[nH]3)[nH]c(=O)c2c1C | -23.4%
CCOC(=O)C1=C(c2ccccc2)N=C2SCC(=O)N2C1c1ccc(O)c(OC)c1 (stereo not given) | 18.4%
CCOC(=O)c1cc2ccc(OC)c(OC)c2c(=O)s1 | -17.4%
C/C(=C\c1ccco1)C1Nc2cccc3cccc(c23)N1 | -7.01%
COc1ccc(OC)c(NC(=O)c2cc3c(Cl)nc4ccccc4c3s2)c1 | -3.31%
CCOC(=O)N1CCN(C(=O)c2ccc(NC(=O)c3ccc(C)cc3)cc2)CC1 | -6.04%
C/C(=N\Nc1nc2ccccc2[nH]1)c1cccs1 | -17.3%
C/C(=N\Nc1nc2ccccc2[nH]1)c1ccc(Cl)s1 | -35.5%
COC(=O)c1cn(C(=O)c2cccs2)c2ccccc12 | -2.66%
COc1c(/C=N/Nc2nc(N3CCCCC3)nc(N3CCCCC3)n2)cccc1[N+](=O)[O-] | -12.5%
Cc1cc(/C=N\NC(=O)c2cccs2)c(C)n1-c1ccc2ncccc2c1 | 17.9%
Cc1nc2ccccn2c1C(=O)N/N=C/c1ccccc1[N+](=O)[O-] | -6.8%
C=CCOc1ccc(CNc2nn[nH]n2)cc1 | -5.21%
O=C(CCN1CCc2ccccc2C1)Nc1ccccc1F | -20.9%
Cc1cc(-c2csc(NC(=O)c3ccc(C#N)cc3)n2)c(C)n1Cc1ccco1 | 36.1%
CCOC(=O)CSc1nc2c(sc(=S)n2-c2ccccc2)c(=O)n1-c1ccc(OC)cc1OC | -30.9%

Structure (SMILES) | inhibition
O=c1[nH]c(SCc2nc3ccccc3c(=O)n2-c2ccccc2C(F)(F)F)nc2ccccc12 | -7.42%
C/C(=N\NC(=O)c1c(Cl)c(C)nn1C)c1cccc(NC(=O)COc2ccc(Cl)cc2)c1 | 5.43%
COc1ccc(C2COC(=O)C2=N)c(NC(=O)c2ccc(Cl)cc2)c1 (stereo not given) | 7.97%
CCCCCCNCc1cccc(Br)c1 | 2.93%
COc1ccc2c(c1)OC1=C(C(=O)CCC1)C2C1=C(O)CCCC1=O (stereo not given) | 16.2%
Cc1cccc(C(=O)Nc2nnc(Cc3c[nH]c4ccccc34)s2)c1 | 12.6%
Nc1ncncc1-c1ccc(Cl)cc1 | 34.2%
O=C(Nc1nc2ccc(SC(F)F)cc2s1)c1ccc2c(c1)S(=O)(=O)c1ccccc1C2=O | -12.6%
COC(=O)C1=C(CSc2nc3ccccc3o2)NC(=O)NC1c1cc(C)ccc1C (stereo not given) | -14%
Cc1cc(C)nc(N2CCCC(C(=O)Nc3ccc4nc(C)c(C)nc4c3)C2)n1 (stereo not given) | -21.6%
Cc1ccc(C)n1-c1cccc(N)c1 | 0.96%
O=C1CC(c2ccccc2)n2ncnc2N1 (stereo not given) | 11.9%
COC(OC)c1nc(SCC(=O)Nc2cccc(Cl)c2)ncc1C(=O)O | 21.8%
COc1ccc(Cl)cc1-c1nc(SCC(N)=O)n[nH]1 | -19.9%
COc1ccc([N+](=O)[O-])cc1NC(=O)C(C)OC(=O)c1ccccc1C(=O)c1ccc(Cl)cc1 (stereo not given) | -13.1%
COC(=O)c1ccc(COC(=O)c2ccccn2)cc1 | -12%
CC(O)c1ccc(OCCN(C)c2ccccn2)cc1 (stereo not given) | -2.97%
CC(C)Cc1oc(C(=O)O)cc1CN | 34%
c1ccc2oc(SCc3cn4ccccc4n3)nc2c1 | 26.3%
Cc1cc(C)n(-c2ccc(C(=O)Nc3nc4ccccc4s3)cc2)n1 | 11.3%
C(=N\c1nc2ccccc2n1CCN1CCCCC1)/c1cccs1 | -10.7%
CC(=O)c1cccc(NC(=O)Nc2cccs2)c1 | -12.9%

Structure (SMILES) | inhibition
CC(C)(C)c1ccc(-c2n[nH]c(=S)n2/N=C/c2ccncc2)cc1 | 0.52%
COc1cccc(NC(=S)N/N=C2\CC(C)(C)Oc3ccc(O)cc32)c1 | -12%
N#CC(C#N)=c1ccc2c(c1)NC1(CCCCC1)N=2 | 30.4%
O=S1(=O)C=CC(Nc2ccccc2)C1 (stereo not given) | 2.14%
Brc1ccc(-c2cnc3n2CCCC3)cc1 | 1.27%
O=C(Nc1nccs1)c1cc(-c2ccco2)nc2ccccc12 | 19.2%
COc1ccccc1-c1cc(C(=O)Nc2cc(C)nn2-c2ccccc2)no1 | -9.01%
CCCOC(=O)C(C)n1cnc2sc(C)c(C)c2c1=O (stereo not given) | -22.4%
COc1cc(C)nc(Nc2nc(C)c(C(C)=O)s2)n1 | -27.4%
O=C(CSc1nnc(-c2cccs2)n1-c1ccccc1)NCc1ccc2c(c1)OCO2 | -11.6%
O=C(CCN1C(=O)c2ccccc2C1=O)Nc1ccc(-c2cn3ccsc3n2)cc1 | -11.9%
Cc1cccc(C)c1NC(=O)CSc1nnc(NC(=O)CN2CCOCC2)s1 | -25.4%
C(=N\N1CCN(C2c3ccccc3-c3ccccc32)CC1)/c1cccs1 | -18.1%
Cc1cc(/C=N/NC(=O)c2cccc([N+](=O)[O-])c2)c(C)n1-c1ccc(Cl)cc1Cl | 37.6%
COc1cc([N+](=O)[O-])ccc1NC(=O)CN(C)C | -22.9%
O=C(N/N=C/c1ccc(Cl)cc1Cl)c1cccc(F)c1 | -20.8%
Cc1ccc(N=Nc2ccc(O)c(/C=N\NC(=O)c3ccc(N)cc3)c2)cc1C | -8.25%
C/C(=N\NC(=O)C1CC1c1ccccc1)c1cccc([N+](=O)[O-])c1 (stereo not given) | 5.2%
O=C(N/N=C/C1C(c2ccccc2)C1(Cl)Cl)c1cccc(Cl)c1 (stereo not given) | 4.67%
Nc1nnc(CC(=O)N/N=C\c2cc([N+](=O)[O-])ccc2O)s1 | 4.52%
COc1cccc(NC(=O)NCCCN2CCN(c3ccc(F)cc3)CC2)c1 | 12.8%
COc1cc(C2C(C(=O)c3ccc(C)o3)=C(O)C(=O)N2CCc2ccccc2)ccc1O (stereo not given) | -22.6%
